NPC1 prom act – activates the NPC1 promoter. Huh7 NPC1 promoter luciferase reporter, 24 h. Potency, µM (top dose mostly 9.22 µM), hits mostly activators. hit rate 2.4% among 320,000; note: nearly all actives have a fitted effect of over 60% in size
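Stable NPC1-promoter luciferase Huh7 line; cpd (DMSO) 24 h, 37 °C, 5% CO2; Amplite luciferase reagent 10 min RT; luminescence readout. qHTS format.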
KinaseGlo FLuc – blocks Kinase-Glo luciferase, a counter-screen artifact; Kinase-Glo luciferase, ATP luminescence, 8 min; Q27757; Potency, µM (highest dose often 38.3 µM), actives largely listed as inhibitors; hit rate 0.28% among 200,000; note: nearly all actives have a fitted effect of over 60% in size
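Substrate mix (final 50 mM imidazole pH 7.2, 50 mM KCl, 7 mM MgCl2, 10 uM ATP, 0.01% Tween 20, 0.05% BSA) plus pin-tool compound, then Kinase-Glo detection mix; 8 min ambient, luminescence read.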
Rab9 promoter act – activators of Rab9 promoter; Huh7 Rab9 promoter-luciferase reporter, luminescence, 24 h; Potency, µM (top dose mostly 9.22 µM), usual class: activators; hit rate 2.8% among 320,000; AID 485297; note: nearly all actives have a fitted effect of over 60% in size
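Cells were plated at 1500 per well in reduced-serum medium with 10% FBS and left 2 h. Compound in DMSO was then added for 24 h at 37 °C. Reporter signal was read by luminescence after 10 min with luciferase detection reagent.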
FLuc counter – firefly luciferase modulation, counter-screen for miR-21 project; P08659; purified FLuc, Km substrates, luminescence inhibition; Potency, µM (highest dose often 57.5 µM), most hits filed as inhibitors; AID 588342; hit rate 6.9% among 360,000; note: nearly all actives have a fitted effect of over 55% in size
Target sequence (P08659 whole entry, looked up): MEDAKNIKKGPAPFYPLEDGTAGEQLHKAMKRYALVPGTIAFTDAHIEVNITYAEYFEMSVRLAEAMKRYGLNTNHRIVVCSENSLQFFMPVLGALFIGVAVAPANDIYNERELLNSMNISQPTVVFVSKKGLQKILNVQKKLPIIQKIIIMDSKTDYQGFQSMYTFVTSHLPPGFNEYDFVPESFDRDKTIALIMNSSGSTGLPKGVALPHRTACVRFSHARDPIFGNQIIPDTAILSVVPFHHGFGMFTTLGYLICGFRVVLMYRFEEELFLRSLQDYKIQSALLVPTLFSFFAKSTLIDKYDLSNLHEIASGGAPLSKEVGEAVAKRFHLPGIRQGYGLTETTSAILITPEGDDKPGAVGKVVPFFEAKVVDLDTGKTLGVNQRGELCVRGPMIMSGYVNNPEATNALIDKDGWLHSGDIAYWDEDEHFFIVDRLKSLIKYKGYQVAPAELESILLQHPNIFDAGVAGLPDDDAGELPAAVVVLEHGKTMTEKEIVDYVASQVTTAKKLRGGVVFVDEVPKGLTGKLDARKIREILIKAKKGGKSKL
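Purified P. pyralis luciferase (10nM final) with 10uM D-luciferin and 10uM ATP (Km levels) in 50mM Tris acetate pH 7.5, 10mM Mg acetate, 0.01% Tween-20, 0.05% BSA; qHTS 6-point titration, ~60 µM downward; luminescence read.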
ELG1 genotoxic – inducers of genotoxicity in HEK293T ELG1-luciferase cells. HEK293T ELG1-luciferase reporter, luminescence, 16 h. Potency, µM (highest dose often 46 µM), most hits filed as activators. hit rate 1.3% among 330,000. AID 504466; note: nearly all actives have a fitted effect of over 60% in size
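Quantitative HTS format in 1536-well plates. HEK293T ELG1-luciferase reporter cells receive test compound and are incubated 16 hr at 37 °C, 5% CO2; ONE-Glo added, 30 min room temperature, then luminescence read.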
SMN2 splice enh – enhancers of SMN2 splice variant expression | HEK293 SMN2-luciferase splicing reporter, luminescence, 30-36 h | Potency, µM (series often up to 46.1 µM), actives largely listed as activators | hit rate 2.8% among 210,000; note: nearly all actives have a fitted effect of over 55% in size
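HEK293 cells carry an SMN2 minigene-luciferase reporter in which exon 7 inclusion puts luciferase in frame. Cells were seeded at 2000 cells/well, attached for 10-12 hours, then exposed to compounds for 30-36 hours at 37C before ONE-Glo luminescence.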
Numbers stand for hits; [ ] = remark or other dose. This is a sample that favours compounds with a hit; in the whole collection about 7.3% have one here. Calls come from the whole dose curve; as a rule, active = well fitted curve in the direction sought with a large enough effect; inconclusive = small, poorly fitted or top-dose-only effect, or another doubt; inactive = no such curve, though single readings can be large; an effect the other way counts as inactive or inconclusive.

For Cc1ccc2c(CC(=O)Nc3c(C(=O)Nc4cccc(Cl)c4)oc4ccccc34)coc2c1C the results were FLuc counter inactive.
For CCC1CN(C(=O)N2CCC(C(=O)NCCc3ccc(OC)cc3OC)CC2)c2cc(C)ccc2O1 (centres undefined) the results were FLuc counter inactive.
Screening CN(C)c1nc(N)nc(-c2nc3ccccc3s2)n1 returned NPC1 prom act inactive, KinaseGlo FLuc inactive, Rab9 promoter act inconclusive, FLuc counter inconclusive, ELG1 genotoxic 3.26µM and SMN2 splice enh 8.91µM.
CN(C)/C=C(\C#N)C(=O)Nc1ccc(F)c(Cl)c1 was read as NPC1 prom act 3.5µM, Rab9 promoter act 3.2µM, FLuc counter inconclusive and ELG1 genotoxic inconclusive.
Screening COCCCNC(=O)Cn1c(=O)n(-c2cccc(C)c2)c(=O)c2c1c1cc(C)ccc1n2C returned FLuc counter inactive.
For Cc1ccc(Cl)cc1-n1c(=O)cc(N2CCN(c3ccccc3)CC2)[nH]c1=O the results were FLuc counter inactive.
COc1ccc(/C=C2/SC(=S)N(CCCC(=O)Nc3ccccc3C(=O)O)C2=O)cc1 was read as NPC1 prom act inactive, Rab9 promoter act inactive, FLuc counter 27µM and ELG1 genotoxic inactive.
For C(=N\n1cnc2ccccc21)/c1cccnc1 the results were NPC1 prom act inactive, KinaseGlo FLuc inactive, Rab9 promoter act inactive, FLuc counter inconclusive, ELG1 genotoxic inactive and SMN2 splice enh inactive.
CC(C)(C)C(=O)COC(=O)c1cc(-c2ccncc2)nc2ccccc12 was read as NPC1 prom act inactive, KinaseGlo FLuc inactive, Rab9 promoter act inactive, FLuc counter inconclusive, ELG1 genotoxic inactive and SMN2 splice enh inactive.
`COc1ccccc1C(=O)Oc1ccc2c(c1)O/C(=C\c1ccncc1)C2=O` gave NPC1 prom act inactive, KinaseGlo FLuc inactive, Rab9 promoter act inactive, FLuc counter inconclusive, ELG1 genotoxic inactive and SMN2 splice enh inactive.
`CCOc1ccc(S(=O)(=O)NCCC(=O)Nc2cccc(C(=O)OC)c2)cc1` gave NPC1 prom act inactive, Rab9 promoter act 3.2µM, FLuc counter inactive and ELG1 genotoxic inactive.
CCOc1ccc(C(=O)N2CCCC(c3nc(-c4cccs4)no3)C2)cc1 (centres undefined) was read as NPC1 prom act inactive, Rab9 promoter act inactive, FLuc counter 21µM and ELG1 genotoxic inactive.
Cc1ccccc1Cn1nnc(-c2ccc(C(=O)O)cc2)n1 was read as NPC1 prom act inactive, KinaseGlo FLuc inactive, Rab9 promoter act inactive, FLuc counter inconclusive, ELG1 genotoxic inactive and SMN2 splice enh inactive.
`COc1ccc(C(=O)Nc2cc(Cl)ccc2OC(=O)c2ccc(OC)cc2)cc1` gave NPC1 prom act 3.55µM, KinaseGlo FLuc inactive, Rab9 promoter act inconclusive, FLuc counter inconclusive, ELG1 genotoxic inconclusive and SMN2 splice enh inactive.
Screening CC1CN(C2=NC(=O)/C(=C3/C(=O)N(Cc4ccc(F)cc4)c4ccccc43)S2)CC(C)O1 (centres undefined) returned NPC1 prom act inactive, Rab9 promoter act inactive, FLuc counter inconclusive and ELG1 genotoxic inactive.
`Cc1c(CCC(=O)N[C@@H](CCCNC(N)=O)C(=O)O)c(=O)oc2cc3oc4c(c3cc12)CCCC4` gave NPC1 prom act inactive, Rab9 promoter act inactive, FLuc counter 15.1µM and ELG1 genotoxic inactive.
`COC(=O)c1[nH]c2cc(OC)c(OC)cc2c1NC(=O)c1cccc(OC)c1` gave NPC1 prom act inactive, KinaseGlo FLuc inactive, Rab9 promoter act inactive, FLuc counter 5.4µM, ELG1 genotoxic inactive and SMN2 splice enh inactive.
For CCOC(=O)c1cccc(NC(=O)c2ccc(N(C)C)cc2)c1 the results were NPC1 prom act 0.4µM, KinaseGlo FLuc inactive, Rab9 promoter act 0.28µM, FLuc counter 1.7µM, ELG1 genotoxic inactive and SMN2 splice enh inconclusive.
Cc1nn(-c2ccccc2)c(N)c1-c1ccccc1 was read as NPC1 prom act inconclusive, KinaseGlo FLuc inactive, Rab9 promoter act 3.2µM, FLuc counter 13µM, ELG1 genotoxic inactive and SMN2 splice enh 13µM.
C=CCNC(=O)C1CC(=O)N(c2ccc(OCC(=O)N3CCCC3)cc2)C1 (centres undefined) was read as NPC1 prom act inactive, Rab9 promoter act inactive, FLuc counter inactive and ELG1 genotoxic inactive.
`Nc1ccc(C(=O)OCc2nc3c(ccc4ccccc43)[nH]2)cc1` gave NPC1 prom act inactive, KinaseGlo FLuc inactive, Rab9 promoter act inconclusive, FLuc counter 13.5µM, ELG1 genotoxic inconclusive and SMN2 splice enh inactive.
O=C(c1ccc([N+](=O)[O-])o1)N1CCOCC1 was read as NPC1 prom act inactive, KinaseGlo FLuc inactive, Rab9 promoter act inactive, FLuc counter inactive, ELG1 genotoxic inactive and SMN2 splice enh inactive.
For Cc1ccccc1C(=O)Nc1cccc(-c2ccc(N3CCOCC3)nn2)c1 the results were NPC1 prom act inconclusive, Rab9 promoter act 3.2µM, FLuc counter 2.1µM and ELG1 genotoxic inconclusive.
For Cc1cc(C)c(NC(=O)CSc2ncc(S(=O)(=O)c3ccc(C(C)(C)C)cc3)c(=O)[nH]2)c(C)c1 the results were FLuc counter 11µM and SMN2 splice enh inactive.
For O=C(c1ccc2c(c1)N(Cc1ccccc1F)C(=O)c1ccccc1S2(=O)=O)N1CCC(Cc2ccccc2)CC1 the results were FLuc counter inactive and SMN2 splice enh inactive.
`COc1ccc(NC(=O)Cn2c(=O)n(CCC(=O)NCCc3ccc(OC)c(OC)c3)c(=O)c3ccccc32)cc1Cl` gave FLuc counter inactive and SMN2 splice enh inactive.
CC1=CC2=NC(=O)/C(=C\c3cc(C)n(-c4ccccc4F)c3C)C(=N)N2O1 was read as NPC1 prom act inactive, KinaseGlo FLuc inactive, Rab9 promoter act inactive, FLuc counter 6.01µM, ELG1 genotoxic inactive and SMN2 splice enh inactive[1.84 µM].
Screening O=C(NNC(=S)NC(=O)c1sc2ccccc2c1Cl)c1ccc(Cl)cc1 returned NPC1 prom act inactive, KinaseGlo FLuc inactive, Rab9 promoter act inactive, FLuc counter inconclusive, ELG1 genotoxic inactive and SMN2 splice enh inactive.
`COc1ccc(Nc2ncnc3c2c(-c2ccccc2)cn3-c2ccc(C)c(Cl)c2)cc1OC` gave FLuc counter inactive.
Screening O=C(Nc1nc2cc3c(cc2s1)OCCO3)c1cccs1 returned NPC1 prom act inconclusive, Rab9 promoter act 0.112µM, FLuc counter 0.213µM and ELG1 genotoxic 0.411µM.
`O=C(Nc1ccc(Nc2ccccc2)cc1)c1ccc(Br)o1` gave NPC1 prom act inactive, KinaseGlo FLuc inactive, Rab9 promoter act inconclusive, FLuc counter 19µM, ELG1 genotoxic inactive and SMN2 splice enh inactive.
For CC1CCN(C(=O)c2ccc(-c3ccccc3Cl)o2)CC1 the results were NPC1 prom act 0.89µM, Rab9 promoter act 0.32µM, FLuc counter 2.1µM and ELG1 genotoxic inconclusive.
